This note sets out measurements from PubChem BioAssay (NCATS).

Assay [1] can be described thus: Cellular Toxicity (caspase-3) Jurkat (AID 655).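 Note: cells exposed to compound for 16 h at 37 °C before reading.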 The conditions noted are these: Jurkat caspase-3 activation, luminescence, DMSO = 0%, tamoxifen = 100%; at 92.2 µM (top of the series). In a few lines: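 Luminescent Caspase-Glo 3/7 read-out (20 min, room temperature) after 16 h compound treatment at 37 C of 5000 Jurkat cells per well. AC50 derived by Hill-equation fitting, scaled between DMSO basal and 100 uM tamoxifen stimulation.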

Assay [2] is described as follows: Cellular Toxicity (caspase-3) HUV-EC-C (AID 656). Note: potency is the fitted concentration of half-maximal effect. In a few lines: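 Luminescent Caspase-Glo 3/7 readout after 16 h, 37 °C compound exposure of HUV-EC-C endothelial cells, 1000 per well, complete medium. AC50 derived by Hill fitting, with DMSO as baseline and 100 uM tamoxifen as full activation.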
Assay [3] can be described thus: Cellular Toxicity (caspase-3) SHSY5Y (AID 657). In a few lines: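 Luminescent Caspase-Glo 3/7 read-out, 1 hr room temperature, follows 16 hours of compound treatment of SH-SY5Y cells at 37 °C. Normalization: DMSO basal, 10 uM staurosporine as 100%; AC50 values from Hill-equation concentration-response fits.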
Assay [4] is described as follows: Cellular Toxicity (caspase-3) BJ (AID 658).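 Note: 0% = DMSO basal and 100% = 10 µM staurosporine.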 In a few lines:
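BJ human foreskin fibroblasts, 1000 cells/well, treated 16 hours at 37 °C in complete medium; caspase 3/7 activity by Caspase-Glo luminescence after 1 hr at room temperature. Normalized to DMSO and 10 uM staurosporine; AC50 from Hill fits.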

Assay [5] is described as follows: Cellular Toxicity (caspase-3) MRC-5 (AID 659).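 Note: 0% = DMSO basal and 100% = 10 µM staurosporine.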 In a few lines: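 MRC-5 human normal lung fibroblasts, 1500 cells/well, treated 16 h at 37 °C in complete medium. Caspase 3/7 measured by Caspase-Glo luminescence after 1 h at room temperature. Normalized to DMSO and 10 uM staurosporine; AC50 from Hill fit.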
Assay [6] can be described thus: Cellular Toxicity (caspase-3) Mesangial (AID 660).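 Note: combined caspase 3 and 7 activity read by Caspase-Glo luminescence.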 In a few lines: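 Mesangial cells, 1000/well, 5 h settle at 37 °C; compound 16 h, 37 °C; Caspase-Glo 3/7 reagent 20 min RT; luminescence. Norm.: DMSO = 0%, tamoxifen 100 uM = 100%. AC50, Hill fit.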
A short description of assay [7]: Cellular Toxicity (caspase-3) SK-N-SH (AID 661).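 Note: 0% = DMSO basal and 100% = 10 µM staurosporine.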 In a few lines:
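Human neuroblastoma SK-N-SH, 1500 cells/well, 5 hr pre-incubation, then compound 16 hr, 37 °C. Caspase-Glo 3/7 reagent, 1 hr RT, luminescence. Norm. to DMSO/10 uM staurosporine; Hill-fit AC50.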

Assay [8] is described as follows: Cellular Toxicity (caspase-3) H-4-II-E (AID 663).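 Note: cells exposed to compound for 16 hr before readout.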 The method in brief:
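Rat hepatoma H-4-II-E cells (1500/well) plated 5 hr, then exposed to compound titrations for 16 hr at 37 °C. Caspase-Glo 3/7 luminescence read after 20 min at RT; data normalized to DMSO and 100 uM tamoxifen, AC50 from Hill fits.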

Assay [9] can be described thus: Cellular Toxicity (caspase-3) N2a (AID 665).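 Note: compound exposure lasted 16 h at 37 °C before readout.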 In a few lines: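 N2a cells, 1500/well, 5 h settle at 37 °C; cpd 16 h, 37 °C; Caspase-Glo 3/7, 1 h RT; luminescence. Norm: DMSO = 0, 10 uM staurosporine = 100%. AC50, Hill fit.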
Assay [10] in a line: Cellular Toxicity (caspase-3) NIH 3T3 (AID 666).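 Note: caspase signal read after 16 h compound exposure.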 In a few lines:
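Luminescence from aminoluciferin released by caspase-3/7 cleavage of a peptide substrate served as read-out. Mouse fibroblast NIH 3T3 cells were exposed to compounds over a concentration range for 16 hours, and AC50 values came from standard Hill modelling.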

A short description of assay [11]: Cellular Toxicity (caspase-3) Renal Proximal Tubule (AID 667).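 Note: cells exposed to compound for 16 hours at 37 °C before detection; 0% = DMSO basal and 100% = 10 µM staurosporine.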 In a few lines:
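Caspase 3/7 activation measured by luminescent aminoluciferin release in primary rat proximal tubule cells after 16 hr compound exposure at 37 °C. AC50 from Hill-fitted concentration-response, scaled between DMSO and 10 uM staurosporine.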

The target in assay [12] is Cytochrome P450 3A4 (Homo sapiens) (UniProt P08684). Nature of the assay: qHTS Assay for Activators of Cytochrome P450 3A4 (AID 885). Note: nearly all actives have a fitted effect of over 65% in size. The method in brief:
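20nM CYP3A4 + 25uM Luciferin-PPXE (=KM), 200mM KPO4; cpd 10 min RT; NADPH regen, 60 min RT; stop w/ detection buffer, 20 min; luminescence. Normalized to 57 uM ketoconazole.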
Background: qHTS replaces the single test concentration by a dilution series.

For assay [13] the target is unchanged. Nature of the assay: qHTS Assay for Inhibitors and Substrates of Cytochrome P450 3A4 (AID 884). Note: % is set by controls: 0 for no effect and ±100 for the full control effect; nearly all actives have a fitted effect of over 50% in size. The method in brief:
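20 nM human CYP3A4 with 25 uM Luciferin-PPXE (at KM) in 200 mM KPO4, preincubated 10 min with compound; NADPH regeneration started a 60 min RT reaction. Luciferin detected by luminescence, normalized to 57 uM ketoconazole as full inhibition.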

The target of assay [14] is Guanine nucleotide-binding protein G(i) subunit alpha-1 (Homo sapiens) (UniProt P63096). Nature of the assay: qHTS Assay for Inhibitors of RGS12 GoLoco Motif Activity (Green Fluorophore) (AID 879).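 Note: 0% = labeled peptide with Gαi1 and full inhibition = labeled peptide alone without protein; negative values mean loss of peptide binding seen as reduced polarization.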 In a few lines: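 Fluorescence polarization assay: 50 nM Gαi1 with 10 nM FITC-labeled RGS12 GoLoco peptide in 10 mM Tris pH 7.5, 150 mM NaCl, 0.1 mM GDP, 0.05% NP40, 10 min at room temperature with compound.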
Sequence of Guanine nucleotide-binding protein G(i) subunit alpha-1 (Homo sapiens) (P63096 whole entry, looked up): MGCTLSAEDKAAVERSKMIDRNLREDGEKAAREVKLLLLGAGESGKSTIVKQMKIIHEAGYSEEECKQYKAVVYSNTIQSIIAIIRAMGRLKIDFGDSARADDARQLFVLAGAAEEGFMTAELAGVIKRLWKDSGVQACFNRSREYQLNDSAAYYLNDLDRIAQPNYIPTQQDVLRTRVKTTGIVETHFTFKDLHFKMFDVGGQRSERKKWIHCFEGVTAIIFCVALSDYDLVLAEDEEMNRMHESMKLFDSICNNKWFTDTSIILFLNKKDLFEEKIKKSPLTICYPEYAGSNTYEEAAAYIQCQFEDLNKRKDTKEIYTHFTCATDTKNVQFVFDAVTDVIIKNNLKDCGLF

Assay [15] deals with Cytochrome P450 2C19 (Homo sapiens) (UniProt P33261). Nature of the assay: qHTS Assay for Inhibitors and Substrates of Cytochrome P450 2C19 (AID 899). Note: % is set by controls: 0 for no effect and ±100 for the full control effect; nearly all actives have a fitted effect of over 60% in size. In a few lines: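 Signal comes from luciferase acting on luciferin released by CYP2C19-mediated hydroxylation of Luciferin-H EGE, 10uM (KM). Assay mix: 5nM enzyme, 50mM KPO4; 60 min at 37C with NADPH regeneration. Data normalized against 57uM ketoconazole.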
Sequence of Cytochrome P450 2C19 (Homo sapiens) (P33261 whole entry, looked up): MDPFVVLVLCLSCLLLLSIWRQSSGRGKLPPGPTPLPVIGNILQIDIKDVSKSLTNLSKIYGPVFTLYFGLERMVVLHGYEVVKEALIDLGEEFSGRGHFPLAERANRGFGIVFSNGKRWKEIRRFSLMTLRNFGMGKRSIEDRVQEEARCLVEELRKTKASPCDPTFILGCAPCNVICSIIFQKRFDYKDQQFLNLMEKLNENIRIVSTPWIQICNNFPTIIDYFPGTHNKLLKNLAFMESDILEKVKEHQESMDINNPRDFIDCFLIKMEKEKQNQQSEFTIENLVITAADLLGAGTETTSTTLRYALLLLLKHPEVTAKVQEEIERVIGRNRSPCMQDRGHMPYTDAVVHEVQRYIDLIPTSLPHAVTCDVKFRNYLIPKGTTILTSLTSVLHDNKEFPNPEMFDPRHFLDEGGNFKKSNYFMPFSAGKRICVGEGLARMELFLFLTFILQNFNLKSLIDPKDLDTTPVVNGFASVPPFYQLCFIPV

Assay [16] in a line: Confirmation and Secondary Assay for Modulators of Hemoglobin Beta Chain Splicing at IVS2 654 locus (AID 910).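 Note: HeLa cells stably carrying EGFP split by mutant beta-globin IVS2-654 intron; % of control where 0% means no effect.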 In a few lines: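 HeLa cells stably expressing EGFP interrupted by β-globin IVS2-654 intron, seeded overnight in Opti-MEM/2% FCS, then treated 2 days at 37 °C. Restored splicing read as total peak GFP intensity per well by laser scanning cytometry (488 nm excitation, 500–520 nm emission); 500 nM antisense PNA as control.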

The target in assay [17] is Cytochrome P450 2C9 (Homo sapiens) (UniProt P11712). Nature of the assay: qHTS Assay for Inhibitors and Substrates of Cytochrome P450 2C9 (AID 883). Note: % is set by controls: 0 for no effect and ±100 for the full control effect; nearly all actives have a fitted effect of over 60% in size. In a few lines: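 Signal: luciferase luminescence reporting luciferin produced by CYP2C9. Conditions: 10nM enzyme, Luciferin-H 100uM at KM, 25mM KPO4, 37C, 60 min NADPH-driven reaction. Reference: 57uM sulphaphenazole as 100% inhibition.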
Sequence of Cytochrome P450 2C9 (Homo sapiens) (P11712 whole entry, looked up): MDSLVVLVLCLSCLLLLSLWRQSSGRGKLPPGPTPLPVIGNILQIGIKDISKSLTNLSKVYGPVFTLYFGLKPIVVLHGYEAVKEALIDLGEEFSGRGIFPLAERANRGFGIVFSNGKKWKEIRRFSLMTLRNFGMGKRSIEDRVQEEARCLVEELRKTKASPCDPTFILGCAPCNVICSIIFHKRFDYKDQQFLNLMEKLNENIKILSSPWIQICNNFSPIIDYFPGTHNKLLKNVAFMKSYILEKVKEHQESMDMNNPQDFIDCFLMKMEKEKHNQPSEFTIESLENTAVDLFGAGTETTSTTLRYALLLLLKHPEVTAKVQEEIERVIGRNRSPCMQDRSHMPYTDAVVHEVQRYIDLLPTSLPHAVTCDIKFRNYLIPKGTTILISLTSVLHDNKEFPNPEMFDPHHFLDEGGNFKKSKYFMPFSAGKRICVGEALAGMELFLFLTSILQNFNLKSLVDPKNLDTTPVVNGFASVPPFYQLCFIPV

Assay [18] in a line: qHTS Assay for Identification of Small Molecule Antagonists for NFkB Signaling Pathway (AID 895; active = well fitted inhibition curve with a large enough effect in the signal ratio, with a control signal flat, not every such curve was filed as active; the % refers to the signal ratio; note: % is set by controls: 0 for no effect and ±100 for the full control effect). The method in brief:
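ME-180 NFkB-bla cells (beta-lactamase under NFkB response element), plated overnight, treated with compound then 10 pM TNF alpha (about EC50) for 5 hrs at 37 C. LiveBLAzer FRET read at 460/530 nm emission, 405 nm excitation.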

“And” between values parts separate entries of the source, which are not always exact repeats. Identical values can stand only once. Unmarked numbers belong to inactive results. Inconclusive results are not listed. The source made the active and inactive calls. Unless noted, calls come from the whole dose curve; as a rule, active = well fitted curve in the direction sought with a large enough effect; inconclusive = small, poorly fitted or top-dose-only effect, or another doubt; inactive = no such curve, though single readings can be large; an effect the other way counts as inactive or inconclusive.

Sequence of Cytochrome P450 3A4 (Homo sapiens) (P08684 whole entry, looked up): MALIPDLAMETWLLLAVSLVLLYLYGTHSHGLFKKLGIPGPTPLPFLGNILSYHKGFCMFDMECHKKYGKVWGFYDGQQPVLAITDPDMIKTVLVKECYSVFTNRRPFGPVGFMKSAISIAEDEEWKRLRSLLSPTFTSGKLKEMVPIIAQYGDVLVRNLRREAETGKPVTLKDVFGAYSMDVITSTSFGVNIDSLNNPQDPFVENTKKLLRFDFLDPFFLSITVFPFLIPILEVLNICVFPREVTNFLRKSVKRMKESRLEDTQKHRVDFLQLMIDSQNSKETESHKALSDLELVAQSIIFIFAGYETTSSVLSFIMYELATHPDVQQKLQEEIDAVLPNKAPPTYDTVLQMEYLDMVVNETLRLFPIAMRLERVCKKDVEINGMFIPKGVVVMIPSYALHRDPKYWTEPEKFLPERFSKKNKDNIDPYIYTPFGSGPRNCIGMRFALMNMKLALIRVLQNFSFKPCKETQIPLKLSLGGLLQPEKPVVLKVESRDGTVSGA

For the molecule `CCOC(=O)CC(SP(=S)(OC)OC)C(=O)OCC` (stereo not given), the caspase-3 activation in assay [1] was -0.413%. In assay [2], the Potency result was “inactive”. The outcome in [3], in [4], in assay [5], in [6], in assay [7] and in assay [8] was inactive. For the same molecule, the outcome in assay [9], in assay [10], in [11] and in [12] was inactive.
In the case of `Nc1ccccc1C(=O)O`, the caspase-3 activation in assay [1] is -0.541%. For the same molecule, the Potency result in assay [2] and in assay [13] was “inactive” in each case. For the same molecule, the molecule was classed as inactive in assay [3], in assay [4], in assay [5], in assay [6], in assay [7] and in [8]. In addition, the result in [9], in assay [10] and in [11] was inactive.
In the case of `COC(=O)C(c1ccccc1)C1CCCCN1` (stereo not given), the caspase-3 activation in assay [1] is 0.101%. Besides, the Potency result in assay [2] and in [13] was “inactive” throughout. Also, the outcome in assay [3], in assay [4], in assay [5], in assay [6], in assay [7] and in [8] was inactive. Moreover, the call in assay [9], in assay [10] and in [11] was inactive.
`CN1C[C@H](C(=O)N[C@]2(C)O[C@@]3(O)[C@@H]4CCCN4C(=O)[C@H](Cc4ccccc4)N3C2=O)C=C2c3cccc4[nH]cc(c34)C[C@H]21`: the Potency entry in assay [2] is “inactive”. Also, the call in assay [3], in assay [4], in [5], in [6], in assay [7] and in [8] was inactive. Moreover, the outcome in assay [9], in assay [10] and in assay [11] was inactive.
As to `NCCc1ccc(O)cc1`, the caspase-3 activation in assay [1] was 3.49%. For the same molecule, the Potency entry in assay [2], in assay [13] and in assay [15] was “inactive” each time. Besides, the outcome in [3], in assay [4], in assay [5], in [6], in assay [7] and in assay [8] was inactive. The outcome in assay [9], in assay [11], in assay [14] and in assay [16] was inactive.
Take `CC(C)NC(C)C`: the caspase-3 activation in assay [1] was 0.66%. Moreover, the Potency entry in assay [2] and in [13] was “inactive” each time. Further, the outcome in assay [3], in assay [4], in [5], in [6], in [7] and in assay [8] was inactive. The call in assay [9], in [10] and in [11] was inactive.
For the molecule `C[C@]12CCC(=O)C=C1CC[C@@H]1[C@@H]2CC[C@]2(C)C(=O)CC[C@@H]12`, in [1], the caspase-3 activation was 7.89% and 0.322%. For the same molecule, the Potency entry in assay [2] and in assay [13] was “inactive” each time. In addition, the call in assay [3], in [4], in assay [5], in assay [6], in assay [7] and in assay [8] was inactive. Moreover, the result in assay [9], in assay [10], in [11] and in assay [14] was inactive.
For `Clc1ccc(C(c2ccc(Cl)cc2)C(Cl)(Cl)Cl)cc1`, the caspase-3 activation in assay [1] is 7.14%. The Potency in assay [2] is 50.1 µM (active). For the same molecule, the result in assay [3], in assay [4], in assay [5], in assay [6], in assay [7] and in assay [8] was inactive. The call in [9], in assay [10], in assay [11] and in assay [16] was inactive. Further, the Potency result in assay [13] was “inactive”.
`O=c1[nH]oc2c1CCNC2`: the outcome in [14], in assay [17] and in assay [16] was inactive. In addition, the Potency entry in assay [13] and in assay [18] was “inactive” each time.
With `Oc1ccc(Cl)cc1`, the caspase-3 activation in assay [1] was -0.847%. In addition, the Potency entry in assay [2] and in [13] was “inactive” each time. For the same molecule, the molecule was classed as inactive in assay [3], in assay [4], in assay [5], in assay [6], in assay [7] and in assay [8]. For the same molecule, the molecule was classed as inactive in assay [9], in assay [10], in assay [11] and in [16].
Turning to `Nc1ccccc1`, the caspase-3 activation in assay [1] was -1.64%. Besides, the Potency result in [2] and in assay [13] was “inactive” throughout. Also, the result in assay [3], in assay [4], in assay [5], in assay [6], in assay [7] and in assay [8] was inactive. Also, the call in assay [9], in [10] and in assay [11] was inactive.
As to `C[C@]1(O)CC[C@H]2[C@@H]3CCC4=CC(=O)CC[C@]4(C)[C@@]3(F)[C@@H](O)C[C@@]21C`, the caspase-3 activation in assay [1] is -1.66%. For the same molecule, the Potency result in [2] and in assay [13] was “inactive” in each case. Also, the call in [3], in [4], in assay [5], in assay [6], in assay [7] and in assay [8] was inactive. For the same molecule, the molecule was classed as inactive in assay [9], in assay [10] and in assay [11].
